# Measurements from PubChem BioAssay.
# Values joined by “and” are separate entries in the source; they are usually repeats but may differ in a detail not shown here. Equal entries are not always repeated. Records with an inconclusive call do not appear. Active and inactive are the calls of the source.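 Rule for the calls, unless noted: active = normalized viability below 100% at a tested concentration; inactive = the rest.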
# Key:
# [1] = growth inhibition of DIPG glioma cells, dose response, cell-based, SU-DIPG-XVII, MIPE5.0, CellTiter-Glo, qHTS (AID 1347060; cut-off not given, nearly all actives have AC50 up to about 26 µM;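 for AC50: cells exposed to compound for 48 hours before viability readout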); conditions: SU-DIPG-XVII viability, CellTiter-Glo ATP luminescence
# [2] = growth inhibition of DIPG glioma cells, dose response, cell-based, SU-DIPG-XIII, MIPE4.0, CellTiter-Glo, qHTS (AID 1347061; cut-off not given, nearly all actives have AC50 up to about 37 µM;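 note: cells exposed to compound for 48 hours before readout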); conditions: SU-DIPG-XIII viability, CellTiter-Glo ATP luminescence
# [3] = growth inhibition of DIPG glioma cells, dose response, cell-based, JHH-DIPG-1, MIPE4.0, CellTiter-Glo, qHTS (AID 1347062; cut-off not given, nearly all actives have AC50 up to about 27 µM;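 for AC50: cells exposed to compound for two days before readout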); conditions: JHH-DIPG-1 viability, CellTiter-Glo ATP luminescence
# [4] = growth inhibition of DIPG glioma cells, dose response, cell-based, SU-DIPG-IV, MIPE4.0, CellTiter-Glo, qHTS (AID 1347063; cut-off not given, nearly all actives have AC50 up to about 30 µM;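 note: compound exposure lasted 48 hours before the viability readout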); conditions: SU-DIPG-IV viability, CellTiter-Glo ATP luminescence
# [5] = growth inhibition of DIPG glioma cells, dose response, cell-based, SU-DIPG-XIII, MIPE5.0, CellTiter-Glo, qHTS (AID 1347064; cut-off not given, nearly all actives have AC50 up to about 23 µM;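 for AC50: cells exposed to compound for 48 hours before the viability read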); conditions: SU-DIPG-XIII viability, CellTiter-Glo ATP luminescence
# [6] = viability loss in pontine glioma line – cell-based, SU-DIPG-XXV, MIPE5.0, CellTiter-Glo, qHTS, dose response (AID 1347065; cut-off not given, nearly all actives have AC50 up to about 26 µM;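 note: cells exposed to compound for 48 hours before ATP readout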); conditions: CellTiter-Glo ATP luminescence
# [7] = SU-DIPG-VI glioma cell viability, MIPE4.0 library, CellTiter-Glo luminescence, qHTS (AID 1347066; cut-off not given, nearly all actives have AC50 up to about 30 µM;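 note: cells exposed to compound for 48 hours before readout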); conditions: CellTiter-Glo ATP luminescence
# [8] = JHH-DIPG-1 glioma cell viability, MIPE5.0 library, CellTiter-Glo luminescence, qHTS (AID 1347067; cut-off not given, nearly all actives have AC50 up to about 26 µM;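 note: cells exposed to compound for 48 hours before readout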); conditions: JHH-DIPG-1 glioma viability, CellTiter-Glo ATP luminescence
# [9] = sensitizers of A549 cells to miR-34 induction, primary screen, imaging, A549 dox-inducible miR-34, nuclei and caspase counts (AID 1347080;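 active = compounds whose cell count with miR-34 switched on is under 0.7 times the count with it off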); conditions: A549 miR-34 inducible, Hoechst nuclei count, 48 h
# [10] = modifiers of HSF1 nuclear foci, imaging, Selleck Cancer Library (AID 1347162; in the data active = plate-normalised HSF1 focus index below about 0.46); conditions: human cells, at 10 µM; SSMD: measured here: HSF1 foci SSMD mean; cell count: measured here: cell number; plate-normalised HSF1 focus index: stronger effect = lower value
# [11] = survival rescue of mitochondrial mutant cells in low glucose, primary screen, MELAS cybrids, Rieske KO mouse fibroblasts, CellTiter-Glo (AID 1508586;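 active = mean z-score across replicates of 1.96 or higher in either the MELAS or the Rieske mutant cell line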;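 note: z relative to plate mean and SD of compound and empty wells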)
# [12] = ovarian cancer cell viability with rucaparib, profiling panel, oncology-focused library, rucaparib conditional (AID 1508598); conditions: patient-derived ovarian cancer cells, CellTiter-Glo viability, 144 h, stronger effect = lower value
# [13] = SU-DIPG-XXV glioma cell viability, MIPE5.0 library, qHTS (AID 1347068; cut-off not given, nearly all actives have IC50 up to about 30 µM;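 for IC50: cells exposed to compound for 48 hours before viability readout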)
# [14] = stronger effect = lower value, cell number ratio, induced over uninduced
# [15] = measured here: relative caspase fold change +Dox/-Dox
# [16] = measured here: total cells with miR-34 induction, stronger effect = lower value
# [17] = measured here: total cells without miR-34 induction
# [18] = MELAS cybrid survival, CellTiter-Glo 48 h, stronger effect = higher value
# [19] = Rieske KO mouse fibroblast survival, CellTiter-Glo 72 h
compound,measurement,setting,value
Nc1ccc(C(=O)Nc2cccc(-c3nc(N4CCOCC4)c4oc5ncccc5c4n3)c2)cn1,AC50,[1],4.68 µM (active)
same,AC50,[2],18.7 µM (active)
same,AC50,[3],16.6 µM (active)
same,AC50,[4],16.6 µM (active)
same,AC50,[5],8.33 µM (active)
same,AC50,[6],2.09 µM (active)
same,AC50,[7],11.8 µM (active)
same,AC50,[8],8.33 µM (active)
same,fold change,[9]; [14],1.02 (inactive)
same,fold change,[9]; [15],0.903
same,cell count,[9]; [16],2410
same,cell count,[9]; [17],2370
same,SSMD,[10],-0.394
same,cell count,[10],6980
same,plate-normalised HSF1 focus index,[10],0.989 (inactive)
same,z-score,[11]; [18],3.1 (active)
same,z-score,[11]; [19],-2.85
same,viability,"[12]; at 0.000305 µM, OCI-C5x cells, with rucaparib 10 µM, 100% = cells with rucaparib alone",106% (inactive)
same,viability,"[12]; at 0.000305 µM, OCI-C5x cells, without rucaparib",111% (inactive)
same,viability,"[12]; at 0.000305 µM, OCI-P5x cells, with rucaparib 20 µM, 100% = cells with rucaparib alone",83.5% (active)
same,viability,"[12]; at 0.000305 µM, OCI-P5x cells, without rucaparib",86.3% (active)
same,viability,"[12]; at 0.00122 µM, OCI-C5x cells, with rucaparib 10 µM, 100% = cells with rucaparib alone",106% (inactive)
same,viability,"[12]; at 0.00122 µM, OCI-C5x cells, without rucaparib",107% (inactive)
same,viability,"[12]; at 0.00122 µM, OCI-P5x cells, with rucaparib 20 µM, 100% = cells with rucaparib alone",68.8% (active)
same,viability,"[12]; at 0.00122 µM, OCI-P5x cells, without rucaparib",85.2% (active)
same,viability,"[12]; at 0.00488 µM, OCI-C5x cells, with rucaparib 10 µM, 100% = cells with rucaparib alone",105% (inactive)
same,viability,"[12]; at 0.00488 µM, OCI-C5x cells, without rucaparib",108% (inactive)
same,viability,"[12]; at 0.00488 µM, OCI-P5x cells, with rucaparib 20 µM, 100% = cells with rucaparib alone",71.1% (active)
same,viability,"[12]; at 0.00488 µM, OCI-P5x cells, without rucaparib",81% (active)
same,viability,"[12]; at 0.0195 µM, OCI-C5x cells, with rucaparib 10 µM, 100% = cells with rucaparib alone",115% (inactive)
same,viability,"[12]; at 0.0195 µM, OCI-C5x cells, without rucaparib",112% (inactive)
same,viability,"[12]; at 0.0195 µM, OCI-P5x cells, with rucaparib 20 µM, 100% = cells with rucaparib alone",56.8% (active)
same,viability,"[12]; at 0.0195 µM, OCI-P5x cells, without rucaparib",74.2% (active)
same,viability,"[12]; at 0.0781 µM, OCI-C5x cells, with rucaparib 10 µM, 100% = cells with rucaparib alone",122% (inactive)
same,viability,"[12]; at 0.0781 µM, OCI-C5x cells, without rucaparib",117% (inactive)
same,viability,"[12]; at 0.0781 µM, OCI-P5x cells, with rucaparib 20 µM, 100% = cells with rucaparib alone",114% (inactive)
same,viability,"[12]; at 0.0781 µM, OCI-P5x cells, without rucaparib",117% (inactive)
same,viability,"[12]; at 0.313 µM, OCI-C5x cells, with rucaparib 10 µM, 100% = cells with rucaparib alone",147% (inactive)
same,viability,"[12]; at 0.313 µM, OCI-C5x cells, without rucaparib",131% (inactive)
same,viability,"[12]; at 0.313 µM, OCI-P5x cells, with rucaparib 20 µM, 100% = cells with rucaparib alone",109% (inactive)
same,viability,"[12]; at 0.313 µM, OCI-P5x cells, without rucaparib",119% (inactive)
same,viability,"[12]; at 1.25 µM, OCI-C5x cells, with rucaparib 10 µM, 100% = cells with rucaparib alone",150% (inactive)
same,viability,"[12]; at 1.25 µM, OCI-C5x cells, without rucaparib",151% (inactive)
same,viability,"[12]; at 1.25 µM, OCI-P5x cells, with rucaparib 20 µM, 100% = cells with rucaparib alone",111% (inactive)
same,viability,"[12]; at 1.25 µM, OCI-P5x cells, without rucaparib",107% (inactive)
same,viability,"[12]; at 5 µM, OCI-C5x cells, with rucaparib 10 µM, 100% = cells with rucaparib alone",178% (inactive)
same,viability,"[12]; at 5 µM, OCI-C5x cells, without rucaparib",138% (inactive)
same,viability,"[12]; at 5 µM, OCI-P5x cells, with rucaparib 20 µM, 100% = cells with rucaparib alone",80% (active)
same,viability,"[12]; at 5 µM, OCI-P5x cells, without rucaparib",78.9% (active)
CN(C)C[C@@H]1CCn2cc(c3ccccc32)C2=C(C(=O)NC2=O)c2cn(c3ccccc23)CCO1,AC50,[1],26.3 µM (active)
same,AC50,[2],16.6 µM (active)
same,AC50,[3],29.6 µM (active)
same,AC50,[4],16.6 µM (active)
same,AC50,[5],9.34 µM (active)
same,AC50,[6],18.6 µM (active)
same,AC50,[7],13.2 µM (active)
same,AC50,[8],7.42 µM (active)
same,SSMD,[10],3.92
same,cell count,[10],6860
same,plate-normalised HSF1 focus index,[10],1.24 (inactive)
O=[N+]([O-])c1cn2c(n1)OC[C@@H](OCc1ccc(OC(F)(F)F)cc1)C2,AC50,[1],26.3 µM (active)
same,outcome,[2],inactive
same,outcome,[3],inactive
same,outcome,[4],inactive
same,outcome,[5],inactive
same,outcome,[6],inactive
same,outcome,[8],inactive
same,outcome,[13],inactive
COc1ccnc2[nH]cc(C(=O)C(=O)N3CCN(C(=O)c4ccccc4)C[C@H]3C)c12,outcome,[1],inactive
same,outcome,[2],inactive
same,outcome,[3],inactive
same,outcome,[4],inactive
same,outcome,[5],inactive
same,outcome,[6],inactive
same,outcome,[8],inactive
same,outcome,[13],inactive
Cc1ccc(-c2ncn(-c3ccc(Nc4nccc(-c5cccc(N6CCOCC6)c5)n4)cc3)n2)cn1,AC50,[1],2.35 µM (active)
same,AC50,[2],0.0833 µM (active)
same,AC50,[3],0.0935 µM (active)
same,AC50,[4],0.118 µM (active)
same,AC50,[5],2.63 µM (active)
same,AC50,[6],2.95 µM (active)
same,AC50,[8],2.63 µM (active)
same,IC50,[13],16.6 µM (active)
CC(=O)O[C@H]1C[C@@H]2CC[C@@H]3[C@H](CC[C@@]4(C)[C@H]3C[C@H]([N+]3(C)CCCCC3)[C@@H]4OC(C)=O)[C@@]2(C)C[C@@H]1[N+]1(C)CCCCC1,outcome,[1],inactive
same,outcome,[2],inactive
same,outcome,[3],inactive
same,outcome,[4],inactive
same,outcome,[5],inactive
same,outcome,[6],inactive
same,outcome,[7],inactive
same,outcome,[13],inactive
same,fold change,[9]; [14],1.08 (inactive) and 0.979 (inactive) and 0.882 (inactive)
same,fold change,[9]; [15],0.886 and 0.709 and 0.967
same,cell count,[9]; [16],10300 and 9210 and 9980
same,cell count,[9]; [17],9560 and 9410 and 11300
same,z-score,[11]; [18],-0.0905 (inactive) and -0.925 (inactive)
same,z-score,[11]; [19],-1.19 and -0.284
